Reference: article PMC5540273 (PLoS ONE, 2017)

What was measured:
Conditions in all cases: concentration: 1 μM, replicates: in singlicate; n = 1
[1] = system: AAK1
[2] = system: ABL1-nonphosphorylated
[3] = system: ABL1-phosphorylated
[4] = system: ABL2
[5] = system: ACVR1B
[6] = system: ACVR1
[7] = system: ACVR2A
[8] = system: ACVR2B
[9] = system: ACVRL1
[10] = system: T1, ADCK3
T1 construct: gene CABC1

[11] = system: ADCK4
[12] = system: AKT1
[13] = system: AKT2
[14] = system: AKT3
[15] = system: ALK
[16] = system: T2, AMPK-alpha1
T2 construct: gene PRKAA1

[17] = system: T3, AMPK-alpha2
T3 construct: gene PRKAA2

[18] = system: ANKK1
[19] = system: T4, ARK5
T4 construct: gene NUAK1

[20] = system: T5, ASK1
T5 construct: gene MAP3K5
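Note: KINOMEscan kinase panel screen.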

| Compound | %Inh [1] | %Inh [2] | %Inh [3] | %Inh [4] | %Inh [5] | %Inh [6] | %Inh [7] | %Inh [8] | %Inh [9] | %Inh [10] | %Inh [11] | %Inh [12] | %Inh [13] | %Inh [14] | %Inh [15] | %Inh [16] | %Inh [17] | %Inh [18] | %Inh [19] | %Inh [20] |
| --- | --- | --- | --- | --- | --- | --- | --- | --- | --- | --- | --- | --- | --- | --- | --- | --- | --- | --- | --- | --- |
| CC(C)(C)c1ccc(C(=O)Nc2cn3cc(-n4ccnc4)ccc3n2)cc1 | 12% | 44% | 21% | 22% | 7% | 0% | 10% | 8% | 0% | 2% | 19% | 6% | 0% | 0% | 0% | 14% | 0% | 82% | 2% | 80% |
| CN(c1ccc(NC(=O)N2CCN(CCCN3CCOCC3)CC2)cc1)c1ccnc(Nc2ccc(CS(C)(=O)=O)cc2)n1.Cl [GW830899] | 55% | 72% | 60% | 8% | 0% | 0% | 23% | 45% | 0% | 3% | 5% | 0% | 0% | 0% | 0% | 0% | 12% | 0% | 0% | 0% |
| Cc1nn2c(=O)cc(N3CCO[C@H](C)C3)nc2n1Cc1cccc(Cl)c1Cl [GSK2373693] | 1% | 0% | 0% | 14% | 22% | 0% | 14% | 0% | 0% | 15% | 2% | 0% | 7% | 4% | 22% | 0% | 11% | 0% | 0% | 8% |
| Cc1cc(-c2c(-c3ccc(F)cc3)ncn2CCCN2CCOCC2)nc(N)n1 [SB-222517] | 14% | 37% | 18% | 0% | 21% | 0% | 0% | 0% | 0% | 1% | 0% | 16% | 0% | 23% | 0% | 10% | 27% | 0% | 0% | 0% |
| COc1cccc(CC(=O)N2CCc3cc(-c4cn(C)c5ncnc(N)c45)ccc32)c1 [GSK2608899] | 18% | 57% | 4% | 30% | 14% | 0% | 0% | 61% | 19% | 2% | 0% | 0% | 8% | 27% | 5% | 15% | 25% | 6% | 19% | 14% |
| CSc1ccc(NC2=C(c3ccc(Cl)cc3)C(=O)NC2=O)cc1 [SB-317658] | 0% | 0% | 0% | 0% | 13% | 0% | 15% | 0% | 23% | 1% | 0% | 9% | 8% | 10% | 0% | 23% | 30% | 3% | 0% | 0% |
| CCn1cnc2c(NCc3ccccc3)ncnc21 [SKF-96418] | 0% | 21% | 9% | 0% | 0% | 0% | 0% | 0% | 0% | 0% | 0% | 0% | 0% | 0% | 0% | 3% | 0% | 0% | 0% | 0% |
| O=C(Nc1c(F)cccc1F)c1cc(C(=O)c2ccccc2F)c[nH]1 [GSK1326180] | 0% | 0% | 0% | 0% | 20% | 0% | 0% | 0% | 9% | 11% | 20% | 0% | 0% | 0% | 33% | 0% | 0% | 2% | 0% | 8% |
| CC(C)NCC(Cc1ccccc1)NC(=O)c1cc(Br)c(-c2ccnc3[nH]ccc23)s1.Cl.Cl (centres unmarked) [GSK1383281] | 25% | 0% | 14% | 5% | 0% | 0% | 0% | 0% | 0% | 14% | 87% | 90% | 73% | 86% | 32% | 57% | 41% | 17% | 62% | 0% |
| Nc1cccc(-c2ccc3c(N)n[nH]c3c2)c1 [GSK2193613] | 55% | 34% | 37% | 21% | 0% | 11% | 0% | 19% | 0% | 3% | 16% | 0% | 0% | 23% | 0% | 0% | 16% | 16% | 0% | 0% |
